DT40 TDP1 no CPT: qHTS for Inhibitors of human tyrosyl-DNA phosphodiesterase 1 (TDP1): qHTS in cells in absence of CPT; DT40 Tdp1-/- hTDP1 cells, no CPT, ATP luminescence, 48 h; Potency, µM (doses to about 46.2 µM), most hits filed as inhibitors; 420,000 compounds, 15% hits; AID 686978, 2013; further: nearly all actives have a fitted effect of over 55% in size
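No-CPT arm: Tdp1-/-;hTDP1 DT40 cells (400/well) plus compounds, incubated ≥48 hr at 37 °C. Readout CellTiter-Glo luminescence.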
ELG1 repair inh: blocks ELG1-dependent DNA repair in HEK293T cells | HEK293T ELG1-luciferase reporter, luminescence, 16 h; DNA damage induced by 5-fluorouridine | Potency, µM (highest dose often 46.1 µM), actives largely listed as inhibitors | 330,000 compounds, 2.3% hits | AID 504467; further: nearly all actives have a fitted effect of over 55% in size
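Luminescence from the luciferase reporter, measured 30 min after ONE-Glo reagent at room temperature, was the read-out. Beforehand, 2,000 cells per well were exposed for 16 hr at 37 °C to 5-fluorouridine together with compound or vehicle.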
IL-1B inflam inh: inhibitors of inflammasome signaling (IL-1 beta secretion) | 360,000 compounds, 4.7% hits | activity change, % at 57.5 µM | THP-1 LPS/ATP IL-1B secretion, AlphaLISA, 16 h; hits give low values; in the data active means activity change below about -50%; inconclusive means mostly about -30% to -49%
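THP-1 cells pretreated 1 hr with compounds (up to 57.5 uM final), then stimulated with LPS (250 ng/mL final) plus ATP (1.25 mM final); secreted IL-1B measured by AlphaLISA after 16 hr, decreased signal indicating inhibition.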
TDP1 cell CPT: growth inhibition of DT40 Tdp1-/-;hTDP1 cells with camptothecin (screen for TDP1 inhibitors) | chicken DT40 Tdp1-/-;hTDP1 cells + 20 nM CPT, ATP luminescence, 48 h | Potency, µM (doses to about 46.2 µM), actives largely listed as inhibitors | 420,000 compounds, 12% hits | AID 686979; further: nearly all actives have a fitted effect of over 55% in size
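Chicken DT40 Tdp1-/- cells stably complemented with human TDP1 were seeded at 400 cells/well in medium containing 20 nM camptothecin, exposed to pin-transferred compounds, and grown at 37 °C for at least 48 hr. Viability was read as ATP luminescence.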
RORgamma inh: inhibitors of mouse ROR gamma transcriptional activity. P51450. Drosophila S2 Gal4-RORgamma UAS-luciferase reporter, 20 h. Potency, µM (titrated, usually from 53.6 µM), usual class: inhibitors. 310,000 compounds, 5.4% hits; further: nearly all actives have a fitted effect of over 60% in size
Target sequence (P51450 whole entry, looked up, the tested form may be a part): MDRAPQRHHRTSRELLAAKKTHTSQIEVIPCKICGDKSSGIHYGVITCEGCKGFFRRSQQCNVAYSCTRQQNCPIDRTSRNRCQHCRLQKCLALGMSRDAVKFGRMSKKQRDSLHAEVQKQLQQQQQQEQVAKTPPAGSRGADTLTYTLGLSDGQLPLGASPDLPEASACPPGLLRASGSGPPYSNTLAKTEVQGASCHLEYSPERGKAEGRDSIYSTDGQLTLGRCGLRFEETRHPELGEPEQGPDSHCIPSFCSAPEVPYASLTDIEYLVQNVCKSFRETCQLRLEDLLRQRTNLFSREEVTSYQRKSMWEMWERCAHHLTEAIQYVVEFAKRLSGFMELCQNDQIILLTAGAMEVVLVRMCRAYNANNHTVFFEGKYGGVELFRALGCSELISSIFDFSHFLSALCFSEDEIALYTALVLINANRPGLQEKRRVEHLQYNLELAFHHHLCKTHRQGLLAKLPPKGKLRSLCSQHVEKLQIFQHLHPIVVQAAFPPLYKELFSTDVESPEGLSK
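Schneider cells (Drosophila), stable Gal4 DBD–ROR gamma + UAS-luc; 1 hr cmpd preincubation; Cu2+ induction 700 uM final; 20 hr ambient; luminescence.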
VP16 counter: inhibits Gal4-VP16 luciferase reporter, ROR gamma counter-screen. Drosophila S2 Gal4-VP16 UAS-luciferase, luminescence, 20 h. Potency, µM (doses to about 53.6 µM), most hits filed as inhibitors. 310,000 compounds, 3.5% hits. AID 2546;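 further: Gal4-VP16 expression switched on by copper sulfate through the metallothionein promoter; nearly all actives have a fitted effect of over 50% in size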
Hits are given with their value; – = inactive; ? = inconclusive; · = not tested or not shown; [ ] = dose if it differs, or a comment. Rows were chosen to be rich in hits. Some 21% of all compounds tested hit in one or more screens of this group. Unless noted, the call rests on the fitted dose curve; in most records, active means well fitted curve in the direction sought with a large enough effect; inconclusive means small, poorly fitted or top-dose-only effect, or another doubt; inactive means no such curve, though single readings can be large; an effect the other way counts as inactive or inconclusive.

SMILES	DT40 TDP1 no CPT	ELG1 repair inh	IL-1B inflam inh	TDP1 cell CPT	RORgamma inh	VP16 counter
CCOC(=O)c1ccccc1Nc1cn(C(C)=O)c2ccccc12	4.6µM	–	–	3.7µM	–	–
Cc1cc(C)nc(NC(=O)c2cccc(Cl)c2)n1	–	–	–	–	–	–
Cc1ccc(S(=O)(=O)CC(CN2CCCCC2)N2CCCCC2)cc1 (configuration not stated)	13µM	?	-97.6	?	2.82µM	–
Cc1ccc(-n2nc(C(=O)c3ccccc3)n3c(=O)c(Cc4ccccc4)nnc23)cc1	12µM	·	–	?	·	·
Cc1ccc(S(=O)(=O)N(CC(=O)NC2CC3CCC2C3)c2ccccc2)cc1 (configuration not stated)	?	·	–	?	·	·
O=S1(=O)OC(c2ccc(O)cc2)(c2ccc(O)cc2)c2ccccc21	–	·	·	–	–[10 µM]	–
COc1ccc(-c2cc(C)no2)cc1S(=O)(=O)NCc1cccc(C)c1	?	–	–	–	–	–
COC(=O)c1ccc(C(=O)OC)c(NC(=S)N2CCC(C)CC2)c1	–	–	–	–	–	–
Oc1ccc(C[C@H]2CNC(=S)N2CC2CCCN2C[C@H](Cc2ccccc2)N2C[C@H](Cc3ccc(O)cc3)N(CCc3ccccc3)C2=S)cc1 (some centres not stated)	23µM	·	?	23µM	·	·
O=[N+]([O-])c1cc(-c2ccc(/C=N/c3nc4ccccn4c3-c3ccco3)o2)ccc1Cl	23µM	?	?	?	–	–
CC(C)Cc1cc(C(=O)N2CCCC(CO)(Cc3ccc(F)cc3)C2)no1 (configuration not stated)	?	–	–	?	–	–
CCCCOc1ccc(C(=O)NCC(=O)NCC(c2ccc(F)cc2)N2CCOCC2)cc1 (configuration not stated)	?	–	–	?	·	·
COc1cccc(C(=O)COC(=O)c2ccc(NC(C)=O)cc2)c1	–	–	–	–	?	–
CC(C)CC(c1nnnn1Cc1ccccc1)N1CCC(C(N)=O)CC1 (configuration not stated)	–	–	–	–	–	–
CCC(CC)COC(=O)C(C#N)c1nc2ccccc2nc1N1CCN(CC)CC1 (configuration not stated)	?	–	-60	21µM	?	–
COc1cccc(N2CCN(C(=O)c3cc4c(=O)n(Cc5cccnc5)ccc4nc3C)CC2)c1	–	·	·	–	·	·
O=C(CN1C(=O)S/C(=C\c2ccccc2F)C1=O)NC1CCS(=O)(=O)C1 (configuration not stated)	–	–	–	–	–	–
CCOC(=O)C1(Cc2cccc(Cl)c2)CCCN(C(=O)c2ccoc2C)C1 (configuration not stated)	18µM	–	-101	21µM	–	–
NCCCNCCCCNCCCNC(=O)CCc1ccc(O)cc1	·	·	·	·	–[10 µM]	–[10 µM]
CCc1ccc(NC(=O)CN2CCN(Cc3ccccc3)S2(=O)=O)cc1	–	·	·	–	·	·
CCCCCCC[n+]1ccc(/C=C/c2c[nH]c3ccccc23)c2ccccc21	1.1µM	·	·	1µM	·	·
COC(=O)C[C@H]1CC[C@@H](NS(=O)(=O)c2ccccc2)[C@@H](CO)O1	–	·	–	–	·	·
O=C(Cn1c(C(F)(F)F)nc2ccccc21)Nc1ccccc1N1CCOCC1	–	–	–	–	–	–
Cn1c(=O)c(CCc2ccccc2)nc2cnc(N3CCNCC3)nc21	9.2µM	·	·	?	–	–
Fc1ccc(NC(=S)SCc2ccc3c(c2)OCO3)cc1F	18µM	·	–	?	·	·
CC1(C(=O)NS(=O)(=O)c2ccc(C#N)cc2)CCN1C(=O)C1(c2ccc(Cl)cc2)CCC1 (configuration not stated)	–	·	–	18µM	·	·
COc1ccc(CNCc2ccc(C(=O)O)s2)cc1	–	·	·	–	·	·
COc1ccc(-c2ccnc(-n3ncc(C(=O)NC(C)(C)CO)c3C3CC3)n2)cc1F	–	·	·	–[9.04 µM]	·	·

Bioassay records from PubChem.
